This note sets out measurements from PubChem BioAssay (NCI).

The panel holds about 83,000 compounds, 20% with a hit somewhere; the sample as a whole holds those more often.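 A percent growth of 40 corresponds to 60% growth inhibition; 0 means no net growth; -100 means all cells died. Active threshold: below 10.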 Activity calls are given as the source filed them.

The test deals with MOLT-4 leukemia. Nature of the test: NCI-60 one-dose screen, 48 h (100 = growth as untreated, 0 = no growth, -100 = all killed). The note with it: 10 µM unless noted.
Turning to `COc1ccc2c(c1)C(=Nc1cc(OC)c(OC)c(OC)c1)C(=O)N2`, the growth was 104% (inactive).

Consider `COc1cnc2c(c1)C(=O)c1c-2n(CCCn2ccnc2)c(=O)c2cc(F)ccc12`, for which the growth was -23.9% (active).

`C[C@]12CCC(=O)C=C1CCC1C2[C@@H](O)C[C@@]2(C)C1CC[C@]2(O)C(=O)COC(=O)CCC(=O)O` (stereo not given in full): the growth is 115% (inactive).

With `C[C@@H]1[C@H]2[C@H](C=C3[C@@H]4CC[C@H]5Cc6nc7c(nc6C[C@]5(C)[C@H]4C[C@@H](O)[C@@]32C)C[C@@H]2CC[C@H]3C4=C[C@@H]5O[C@@]6(CC[C@](C)(CO)O6)[C@@H](C)[C@@]5(O)[C@@]4(C)[C@H](O)C[C@@H]3[C@@]2(C)C7)O[C@]12CCC(C)(C)O2`, the growth is -21.1% (active).

Turning to `CCOC(=O)/C=C1/SC(=Nc2ccc(C#N)cc2)N(Cc2ccco2)C1=O`, the growth is -6.94% (active).

With `C[C@H](C(=O)N[C@@H](Cc1ccc(-c2ccccc2)cc1)C(=O)NC1CC(C)(C)NC(C)(C)C1)c1ccc(-c2ccccc2)c(F)c1`, the growth is -42.4% (active).

On to `CCSc1nc(-c2ccco2)n2nc(-c3ccco3)cc2n1`, for which the growth is 118% (inactive).

In the case of `CN1CCN(c2nc3scc(-c4ccccc4)c3c(=O)[nH]2)CC1`, the growth is 95.5% (inactive).

For the compound `CC(=O)OC1Oc2cc(C)c(C)cc2-c2oc(=O)c(-c3ccccc3)cc21` (stereo not given), the growth was -20.4% (active).

Take `N#CC(C#N)C(C#N)C#N`: the growth is 96.4% (inactive).

For the compound `CCOC(=O)c1sc(NC(=O)COc2cccc(/C=C3\CCc4cc(OC)ccc4C3=O)c2)nc1C`, the growth was 7.22% (active).

In the case of `COc1cnc2c(c1)C(=O)c1c-2n(CCCN2CCOCC2)c(=O)c2cc(F)ccc12`, the growth was -18.5% (active).

For `CCN1CC2=C(Nc3nc(SC)[nH]c(=O)c3C2c2cc(OC)c(OC)c(OC)c2)/C(=C/c2cc(OC)c(OC)c(OC)c2)C1` (stereo not given), the growth is 82.5% (inactive).

On to `CCOC(=O)CCC(=O)O[C@H]1[C@H](O[C@@H]2[C@@H](C)[C@H](O[C@H]3C[C@@](C)(OC)[C@@H](O)[C@H](C)O3)[C@@H](C)C(=O)O[C@H](CC)[C@@](C)(O)[C@H](O)[C@@H](C)C(=O)[C@H](C)C[C@@]2(C)O)O[C@H](C)C[C@@H]1N(C)C`, for which the growth was 94.2% (inactive).

In the case of `CNCCCn1c2c(c3ccc(F)cc3c1=O)C(=O)c1cc(OC)cnc1-2`, the growth is -19.8% (active).

`NC(=NCCCCCCN=C(N)/N=C(\N)Nc1ccc(Cl)cc1)/N=C(\N)Nc1ccc(Cl)cc1`: the growth was 21.2% (inactive).

In the case of `O=C1CSC(c2ccccc2Cl)N1c1nnc(Cn2nnc3ccccc32)o1` (stereo not given), the growth is 73.4% (inactive).

For the compound `O=C(O)CCC(=O)OC[C@@H](NC(=O)C(Cl)Cl)[C@H](O)c1ccc([N+](=O)[O-])cc1`, the growth is 90.7% (inactive).

As to `COc1ccc(-c2cc(-c3nnc(SCC(=O)Nc4ccc(C(C)=O)cc4)n3-c3ccccc3)c3ccccc3n2)cc1OC`, the growth was 107% (inactive).

On to `C[C@H](C(=O)N[C@@H](Cc1ccc(-c2ccccc2)cc1)C(=O)NC1CC(C)(C)N(C)C(C)(C)C1)c1ccc(-c2ccccc2)c(F)c1`, for which the growth is -60.9% (active).

With `O=C(O)C1C(c2ccccc2)c2ccccc2C(O)C1CO` (stereo not given), the growth is 104% (inactive).

Consider `CSc1nc(Nc2ccc(S(=O)(=O)Nc3ccon3)cc2)c(C#N)c(-c2ccc(Cl)cc2)n1`, for which the growth was -20.8% (active).

Consider `Cc1cc(C)c(C(=O)c2cccs2)c(C)c1`, for which the growth is 104% (inactive).

Consider `COC(=O)C1(NC(=O)CNC(=O)OCc2ccccc2)CCCC1`, for which the growth is 111% (inactive).

Consider `Cc1cc(C)nc(NS(=O)(=O)c2ccc(Nc3nc4nc(SCc5ccccc5)nc(-c5ccc(O)cc5)c4c(=O)[nH]3)cc2)n1`, for which the growth was 73.8% (inactive).

`Nc1ccc(N=Nc2ccccc2)cc1[N+](=O)[O-]`: the growth is 74.1% (inactive).

Consider `NS(=O)(=O)c1cc2c(cc1Cl)NC=NS2(=O)=O`, for which the growth was 103% (inactive).

Regarding `CCOC(=O)C1=CCC(n2cc(C)c(=O)[nH]c2=O)O1` (stereo not given), the growth was 94.7% (inactive).

For `C[C@@H]1C[C@@H]([C@@H](CC2CC(=O)NC(=O)C2)OC(=O)CC(=O)c2ccccc2)C(=O)[C@@H](C)C1`, the growth is 9.81% (active).

Regarding `OCc1n(Cc2ccc3ccccc3c2)cc[n+]1Cc1ccc2ccccc2c1`, the growth is 47.5% (inactive).

As for `Cc1onc(-c2ccccc2Cl)c1C(=O)N[C@@H]1C(=O)N2[C@@H]1SC(C)(C)[C@@H]2C(=O)O`, the growth is 90.5% (inactive).

Take `CC1CN(/N=C/c2ccc([N+](=O)[O-])o2)C(=N)O1` (stereo not given): the growth was 107% (inactive).

For the compound `O=C1NCCc2c1noc2-c1ccccc1`, the growth is 97.5% (inactive).

For `CC(=O)c1ccccc1NC(=O)C(C)(c1ccccc1)c1ccccc1`, the growth was 62% (inactive).

Take `Cc1n(Cc2ccc3ccccc3c2)c2ccccc2[n+]1Cc1ccc2ccccc2c1`: the growth was -54.7% (active).
